Screens (PubChem)
Sfp inh: blocks B. subtilis Sfp PPTase activity | Q9F4F7 | Biochemical Sfp PPTase activity, qHTS | Potency, µM, without a hit: largest response in the series, negative = inhibition, hits mostly inhibitors | 310,000 tested, 3.5% active;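 further: the enzyme is Sfp with the accession as filed and its product quenches rhodamine fluorescence; 0% = enzyme reaction without inhibitor and -100% = no enzyme wells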
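Step 1, compound plus 15 nM Sfp-PPTase, 15 min, room temperature. Step 2, add rhodamine-CoA (5 uM) and BHQ-2-YbbR (12.5 uM). Step 3, read 525/598 nm fluorescence at 0 and 30 min.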
G9a inh: blocks human histone lysine methyltransferase G9a | 350,000 tested, 8.8% active | Potency, µM (titrated, usually from 102 µM), for inactives: at the highest dose activity, negative = inhibition, most hits filed as inhibitors | G9a H3K9 monomethylation, AlphaScreen, 2 h; further: on the % scale 0 is the no-effect control and ±100 the full control effect; nearly all actives have a fitted effect of over 75% in size
Target sequence (Q96KQ7 913-1193 limits assumed): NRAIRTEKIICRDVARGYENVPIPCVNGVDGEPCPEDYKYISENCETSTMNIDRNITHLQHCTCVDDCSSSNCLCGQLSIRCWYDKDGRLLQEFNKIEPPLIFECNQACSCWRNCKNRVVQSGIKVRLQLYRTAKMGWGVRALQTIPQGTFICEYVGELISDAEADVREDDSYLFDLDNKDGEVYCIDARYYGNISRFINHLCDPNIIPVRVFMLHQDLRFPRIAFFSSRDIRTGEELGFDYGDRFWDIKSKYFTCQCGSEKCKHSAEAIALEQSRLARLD
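Methyltransferase reactions run at room temperature for 2 h (20 nM enzyme, 500 nM biotin-H3K9 peptide, 20 uM SAM) after a 15 min compound preincubation; product detected by AlphaScreen beads and anti-H3K9me1 antibody.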
BAZ2B block: blocks human BAZ2B; Q9UIF8; AlphaScreen BAZ2B-H3K14Ac peptide displacement; Potency, µM (top dose mostly 114 µM), inactives show at the top dose activity change, negative = inhibition, hits mostly inhibitors; 360,000 tested, 4.4% active; further: on the % scale 0 is the no-effect control and ±100 the full control effect; nearly all actives have a fitted effect of over 60% in size
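AlphaScreen displacement of biotin-H3(5-23)K14Ac peptide (50 nM final) from BAZ2B (50 nM final) in PBS pH 7.4, 0.01% Tween-20; complex preformed 30 min RT, then compounds (top 110 uM) 30 min RT, beads 20 min dark.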
JMJD2A Tudor: inhibitors of human JMJD2A Tudor domain. Potency, µM (doses to about 114 µM), inactives show top-dose activity change, negative = inhibition, usual class: inhibitors. 390,000 tested, 4.4% active. O75164. AlphaScreen JMJD2A-Tudor / H3K4me3 peptide binding. AID 504339; further: on the % scale 0 is the no-effect control and ±100 the full control effect; nearly all actives have a fitted effect of over 50% in size
L3MBTL1 block: inhibitors of human L3MBTL1; AlphaScreen L3MBTL1–H3K9me1 peptide binding; 230,000 tested, 0.66% active; Q9Y468; Potency, µM (titrated, usually from 57.1 µM), for the others: at the top dose activity, negative = inhibition, actives largely listed as inhibitors; further: on the % scale 0 is the no-effect control and ±100 the full control effect; nearly all actives have a fitted effect of over 60% in size
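First, the protein-peptide complex forms for 30 min at room temperature (L3MBTL1 50 nM, biotinylated H3K9me1 peptide 75 nM). Next, compounds are pin-transferred and incubated 30 min. Finally, AlphaScreen beads are added and read after 30 min.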
HP1b binding inh: inhibitors of HP1-beta chromodomain binding to methylated histone tails. P83916. AlphaScreen HP1-beta / biotin-H3K9me3 peptide binding. Potency, µM (doses to about 114 µM), without a hit: at the top dose activity change, negative = inhibition, usual class: inhibitors. 390,000 tested, 0.56% active. AID 540317; further: nearly all actives have a fitted effect of over 70% in size
Target sequence (P83916 whole entry, looked up): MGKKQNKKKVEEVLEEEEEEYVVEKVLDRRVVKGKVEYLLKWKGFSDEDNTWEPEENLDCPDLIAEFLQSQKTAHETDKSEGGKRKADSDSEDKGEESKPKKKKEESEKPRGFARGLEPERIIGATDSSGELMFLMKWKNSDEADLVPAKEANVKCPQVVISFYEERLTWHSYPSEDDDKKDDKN
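AlphaScreen: HP1-beta (50 nM) preformed 30 min with biotin-H3(1-18)K9me3 peptide (50 nM) in PBS pH 7.4, 0.01% Tween-20. Compound added for 30 min at RT, then streptavidin donor/nickel chelate acceptor beads (10 ug/mL) for 30 min.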
* marks the source's active call; other numbers are inactive results; ! = a repeat was not active; [ ] = another dose, or the depositor's remark. In the library only some 12% were active in any assay of this set; here they are far more common. The call rests on the fitted dose curve; in most records, active means well fitted curve in the direction sought with a large enough effect; inconclusive means small, poorly fitted or top-dose-only effect, or another doubt; inactive means no such curve, though single readings can be large; an effect the other way counts as inactive or inconclusive. Potency means the concentration at half of the fitted maximal effect.

`CC[C@H](C)/C=C(C)/C=C/C1=CC2=C(Cl)C(=O)[C@](C)(OC(C)=O)C(=O)C2=CO1` gave JMJD2A Tudor 79.4µM*, L3MBTL1 block -15.6% and HP1b binding inh inconclusive.
Screening CN(Cc1ccccc1)C(=C(Cl)Cl)/C(=C1/NCCN1Cc1ccc(Cl)nc1)[N+](=O)[O-] returned Sfp inh 9.9%, G9a inh 50.1µM*, BAZ2B block -10.0%, JMJD2A Tudor -26.2% and HP1b binding inh 13.9%.
O=C(O)CCn1cc(C=C2C(=O)NC(=S)NC2=O)c(-c2cc3ccccc3oc2=O)n1 was read as Sfp inh 10µM*, G9a inh 11.2µM*, BAZ2B block 50.1µM*, JMJD2A Tudor 89.1µM*, L3MBTL1 block -21.5% and HP1b binding inh -13.5%.
Screening CC(=O)NC1N=C(C)N(c2ccccc2)C1=O (configuration not stated) returned Sfp inh 39.8µM*, G9a inh 3.16µM*, BAZ2B block -14.9%, JMJD2A Tudor 44.7µM* and HP1b binding inh inconclusive.
For N[C@@H](Cc1c[nH]c2ccccc12)c1nnc(SCc2ccccc2)o1 the results were Sfp inh 5.1%, BAZ2B block inconclusive, JMJD2A Tudor -29.7%, L3MBTL1 block -0.8% and HP1b binding inh 1.6%.
Cc1ncsc1CCOC(=O)c1ccc([N+](=O)[O-])cc1 was read as Sfp inh 5.8%, G9a inh inconclusive, BAZ2B block inconclusive, JMJD2A Tudor inconclusive, L3MBTL1 block -15.1% and HP1b binding inh -33.2%.
For CCN(CC)c1ccc(/C=C2\C(=O)NC(=S)N(c3ccc(OC)cc3OC)C2=O)o1 the results were JMJD2A Tudor -25.7% and HP1b binding inh -15.1%.
NCC(N)C(=O)c1ccccc1 (configuration not stated) was read as Sfp inh -3.0%.
For COc1cccc(CN2CCN(C(=O)COc3ccc4ccccc4c3)CC2)c1 the results were Sfp inh inconclusive, G9a inh inconclusive, BAZ2B block -27.5%, JMJD2A Tudor -28.0%, L3MBTL1 block -1.4% and HP1b binding inh 10.3%.
Screening C/C(CC(=O)Nc1cc(C)ccn1)=N\NC(=O)c1ccncc1 returned Sfp inh -13.1%, G9a inh inconclusive, BAZ2B block inconclusive, JMJD2A Tudor -1.4% and HP1b binding inh 24.7%.
Screening C[C@@]12C=CC(=O)C=C1CCC1C2CC[C@]2(C)C(=O)CCC12 (some centres not stated) returned Sfp inh 8.9%.
For c1ccc(CN2CCNCC2)nc1 the results were Sfp inh -4.6%, G9a inh 35.5µM*, BAZ2B block 70.8µM*, JMJD2A Tudor 44.7µM* and HP1b binding inh 9.8%.
For CCOC(=O)c1cc2c(cn1)[C@@H](CCO)NC2 the results were JMJD2A Tudor 44.7µM* and HP1b binding inh 12.7%.
Screening O=C(O)c1ccccc1-c1c2cc(Br)c(=O)cc-2oc2[c]([Hg])c(O)c(Br)cc12 returned Sfp inh 2µM*! and G9a inh 0.891µM*.
Screening O=C(NC1CCCCCC1)c1ccc[nH]c1=S returned Sfp inh inconclusive, G9a inh 2.51µM*, BAZ2B block -4.2%, JMJD2A Tudor 5.01µM* and HP1b binding inh inconclusive.
CC(=O)O[C@H]1C(=O)[C@@]2(C)C([C@H](OC(=O)c3ccccc3)[C@]3(O)C[C@H](OC(=O)[C@H](O)[C@@H](NC(=O)c4ccccc4)c4ccccc4)C(C)=C1C3(C)C)[C@]1(OC(C)=O)CO[C@@H]1C[C@@H]2OC(=O)[C@H](C)NC(=O)c1ccc(-c2c3ccc(=O)cc-3oc3cc(O)ccc23)c(C(=O)O)c1 (some centres not stated) was read as Sfp inh -1.3% and G9a inh 52.9%[12.7 µM].
Screening C=CCN1C(=O)/C(=C/c2ccc(N3CCOCC3)o2)C(=O)NC1=S returned Sfp inh -5.3%, G9a inh inconclusive, BAZ2B block inconclusive, JMJD2A Tudor -11.6%, L3MBTL1 block -46.6% and HP1b binding inh 6.8%.
